# Hit rate of the full screen: of about 290,000 compounds, about 1,000 (0.34%) were called active. The list comes from a sample in which actives are over-represented; it also holds similar structures and randomly drawn compounds. Unmarked numbers belong to inactive results. Rule as the data show it: active = inhibition above about 50% (passing the limit was not always enough); inconclusive = no clear call, values can overlap the other calls.
# Biological target: SUMO-conjugating enzyme UBC9 (Homo sapiens) (UniProt P63279)
# Sequence (P63279 whole entry, looked up): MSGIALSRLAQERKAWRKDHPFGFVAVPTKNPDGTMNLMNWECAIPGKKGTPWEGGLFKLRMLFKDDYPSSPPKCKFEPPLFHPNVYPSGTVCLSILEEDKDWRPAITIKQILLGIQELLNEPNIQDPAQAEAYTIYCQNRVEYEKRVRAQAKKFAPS
# Assay: blockers of SAE1/SAE2–UBC9 SUMO transfer – biochemical, HTRF, uHTS, primary screen (AID 2006)
# Details: HTRF SUMOylation assay, SAE1/SAE2 + UBC9, in vitro; at 35 µM; stronger effect = higher value
row,Structure (SMILES),inhibition
1,CC1CCC(N(C)C2CCN(C)CC2)CC1 (stereo not given),9.4%
2,O=C1NC(=O)N(c2ccccc2)C(=O)/C1=C/c1ccc([N+](=O)[O-])s1,51.6% (active)
3,CC(c1ccccc1)(c1ccccc1)c1ccncc1,4.4%
4,COc1cccc(N2C(=O)NC(=O)/C(=C\c3ccc([N+](=O)[O-])s3)C2=O)c1,41.7%
5,Cc1cccc(N2C(=O)NC(=O)/C(=C\c3cnn(-c4ccccc4)c3)C2=O)c1,-3.4%

# — PubChem BioAssay AID2006 (Sanford-Burnham Center for Chemical Genomics, 2009)
